# Test results: the supplement of paper PMC6555819
# Columns and labels:
# Assay in all cases: PBM binding z-score (relative to random genomic background probes); higher = stronger binding; sequences stand for … in GC…GCGATTGACAGCGTAGAATGAAGG
# [1] = test system: FXR:RXRa (NR concentration 270 nM, RXRa partner concentration 90 nM)
# Method in brief: (§1)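 Binding buffer was PBS pH 7.4 with 2% milk, 0.02% Triton X-100, 1 mM DTT, 0.2 mg/mL BSA and 0.4 mg/ml salmon testes DNA. In it, ligand-free nuclear receptor dimers were incubated 1 h on custom Agilent 4×180K protein-binding microarrays carrying double-stranded probes. Antibodies against each partner (one per run) detected binding, and z-scores were calculated against random background probes after regression normalization of scanned fluorescence.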
# [2] = test system: LXRa:RXRa (NR concentration 270 nM, RXRa partner concentration 90 nM)
# Method in brief: as §1
# [3] = test system: LXRa homodimer (NR concentration 270 nM)
# Method in brief: as §1
# [4] = test system: LXRb:RXRa (NR concentration 270 nM, RXRa partner concentration 90 nM)
# Method in brief: as §1
# [5] = test system: LXRb homodimer (NR concentration 270 nM)
# Method in brief: as §1
# [6] = test system: PPARa:RXRa (NR concentration 270 nM, RXRa partner concentration 90 nM)
# Method in brief: as §1
# [7] = test system: PPARg:RXRa 270nM:90nM, anti-RXR (NR concentration 270 nM, RXRa partner concentration 90 nM)
# Method in brief: as §1
# [8] = test system: PPARg:RXRa 30nM:10nM, anti-RXR (NR concentration 30 nM, RXRa partner concentration 10 nM)
# Method in brief: as §1
# [9] = test system: PPARg:RXRa 90nM:30nM, anti-RXR (NR concentration 90 nM, RXRa partner concentration 30 nM)
# Method in brief: as §1
# [10] = test system: PPARg:RXRa DBDmut IVT, anti-RXR (DBD mutation: RXRa K156A/R161A, NR concentration 270 nM, RXRa partner concentration 90 nM)
# Method in brief: as §1
# [11] = test system: PPARg:RXRa IVT, anti-PPARg (NR concentration 270 nM, RXRa partner concentration 90 nM)
# Method in brief: as §1
# [12] = test system: PPARg DBDmut:RXRa IVT, anti-PPARg (DBD mutation: PPARg1 K132A/R137A, NR concentration 270 nM, RXRa partner concentration 90 nM)
# Method in brief: as §1
# [13] = test system: PPARg DBDmut IVT, anti-PPARg (DBD mutation: PPARg1 K132A/R137A, NR concentration 270 nM)
# Method in brief: as §1
# [14] = test system: PPARg homodimer (NR concentration 180 nM)
# Method in brief: as §1
# [15] = test system: PXR:RXRa (NR concentration 270 nM, RXRa partner concentration 90 nM)
# Method in brief: as §1
# [16] = test system: PXR homodimer (NR concentration 270 nM)
# Method in brief: as §1
# [17] = test system: RARa:RXR (NR concentration 270 nM, RXRa partner concentration 90 nM)
# Method in brief: as §1
# [18] = test system: RARa homodimer (NR concentration 270 nM)
# Method in brief: as §1
# [19] = test system: RARb:RXRa (NR concentration 270 nM, RXRa partner concentration 90 nM)
# Method in brief: as §1
# [20] = test system: PPARg:RXRa (NR concentration 180 nM, RXRa partner concentration 90 nM)
# Method in brief: as §1
Sequence,PBM binding z-score [1],PBM binding z-score [2],PBM binding z-score [3],PBM binding z-score [4],PBM binding z-score [5],PBM binding z-score [6],PBM binding z-score [7],PBM binding z-score [8],PBM binding z-score [9],PBM binding z-score [10],PBM binding z-score [11],PBM binding z-score [12],PBM binding z-score [13],PBM binding z-score [14],PBM binding z-score [15],PBM binding z-score [16],PBM binding z-score [17],PBM binding z-score [18],PBM binding z-score [19],PBM binding z-score [20]
CAAACTAGGTCAAAGGTCAGAGTCGAGCCAACCA,7.83,6.32,3.45,6.4,1.62,7.34,11.1,13.1,13.7,8.97,9.43,6.85,6.78,5.97,6.67,1.28,8.46,3.04,5.44,–
TCATATAGGTGAAAGGTGAAAGTCGGTGTGGTAA,2.9,2.52,0.284,2.76,0.0843,6.44,9.98,10.2,12.3,7.6,7.55,3.38,1.28,3.1,3.01,0.351,4.34,1.1,2.78,–
CGAACTAGGTCACCAGGACAGTAAAGAGGTTGGA,4.28,2.44,0.233,1.93,0.13,5.1,7.03,4.73,6.51,8.12,8.87,–,5.2,2.63,1.66,0.231,2.62,0.29,4.12,9.15
ATATGTAGTTTAGGGTCATTCAGAAAGTAGGGAA,5.21,4.46,1.76,4.87,2.03,5.14,3.61,1.72,2.87,1.43,2.8,–,1.5,2.89,4.68,1.83,5.48,1.75,3.42,3.26
ATATGTAGGTTAGGGTCATTCGGAAAGTAGGGAA,5.03,4.43,1.22,4.4,1.67,5.83,6.42,4.48,6.36,6.55,6.85,–,4.65,3.85,4.53,1.88,4.88,2.27,3.43,7.56
ATCTGTAGGTTAGGGTCATTCAGAAAGTAGGGAA,4.95,4.18,1.54,4.44,2.08,4.99,4.32,2.09,3.76,2.86,3.74,–,2.08,3.23,4.42,2.1,5.21,2.2,3.58,4.27
GCTATTAGGTGAAAGGGCAACCGAATGATTCTCG,0.916,1.33,-0.0501,1.25,-0.402,5.57,8.6,8.54,9.84,6.66,6.05,0.769,0.0827,1.6,1.48,0.0465,2.47,0.772,2.48,–
CGCACTAGGTCATTGACAGGACAGTGAATAGTAA,4.64,3.31,0.73,2.31,0.424,4.38,5.96,3.36,5.26,8.05,8.26,3.67,3.71,2.42,1.82,0.54,2.55,0.834,3.81,–
TCATATAGGTTAAGGTGAAAGTCGAACGATATGA,2.27,1.59,0.00535,1.55,0.204,3.44,4.61,4.32,4.87,4.9,4.89,1.69,1.29,1.49,1.04,-0.203,2.19,0.984,2.49,–
CCTTACGGGTCAGGAGGTTATAGCACGACGAGCG,4.11,3,0.272,2.52,-0.12,4.49,4.07,1.19,2.57,1.26,2.77,0.0175,-0.373,1.97,2.86,0.19,4.14,0.79,3.63,–
GCATACGGGTCAAAGGTTATAGCATGAATAGAAT,7.92,5.85,0.463,5.74,0.733,7.06,9.95,10.1,11.7,4.64,6.5,1.34,2.31,3.95,6.29,0.519,8.51,0.512,4.49,–
CAAACTAGGTCAAGGTCAAATTCGGTTTGTGCCA,6.94,5.69,5.04,5.06,2.23,6.07,7.8,6.71,8.35,8.72,8.78,2.45,3.07,4.71,5.45,2.83,5.82,2.26,5.09,–
CGTCCAAGGTCAATGCTAGCTCAGTGAAAGCATT,6.48,4.48,0.31,3.45,0.696,4.83,4,0.365,2.62,3.17,3.23,-0.245,-0.858,0.0664,3.48,0.507,3.92,0.334,5.02,–
CCTACTGGGCCAAGCTCATTGATCAGTCAAAGCA,-0.645,-0.823,-0.557,-0.699,-1.01,0.0972,0.223,-0.794,-0.165,4.44,2.91,-0.901,-1.44,-0.727,-0.626,-0.809,-0.399,-1.2,-0.112,–
TCATATAGGTAATAAAGGTGAAAGTCGGCATCTA,1.82,2.15,0.741,1.79,0.336,3.1,4.44,4.71,4.65,3.99,3.74,0.942,1.43,2.01,1.34,0.488,2.02,1.77,1.6,–
